# ATXN2 expr inh: ATXN2 expression inhibition | HEK-293 ATXN2-luciferase reporter, luminescence, 24 h | Potency, µM (series often up to 57 µM), without a hit: at the highest dose activity change, negative = inhibition, usual class: inhibitors | hit rate 0.72% among 360,000 | AID 1745845; further: on the % scale 0 is the no-effect control and ±100 the full control effect; nearly all actives have a fitted effect of over 55% in size
#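 ATXN2-luciferase reporter cells (luciferase flanked by upstream and downstream ATXN2 gene portions) were treated 24 h at 37 °C with compounds at up to 57 uM. SteadyGlo luminescence gave expression; GF-AFC fluorescence gave viability.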
# ATXN viability: cell viability loss in ATXN counter-screen; S2 cells (HEK-293 line with an ATXN2-luciferase reporter) viability, CellTiter-Fluor protease fluorescence, 24 h; Potency, µM (series often up to 56.7 µM), actives largely listed as cytotoxic; hit rate 0.49% among 400,000; AID 651635; further: nearly all actives have a fitted effect of over 40% in size
# TDP1 cell CPT: DT40-hTDP1 cell growth loss with CPT | chicken DT40 Tdp1-/-;hTDP1 cells + 20 nM CPT, ATP luminescence, 48 h | Potency, µM (highest dose often 46.2 µM), without a hit: at the top dose activity change, negative = growth inhibition, usual class: inhibitors | hit rate 12% among 420,000 | AID 686979; further: on the % scale 0 is the no-effect control and ±100 the full control effect; nearly all actives have a fitted effect of over 55% in size
#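 Chicken DT40 Tdp1-/- cells complemented with human TDP1, 400 cells/well, exposed to compounds plus 20 nM camptothecin for at least 48 h at 37 C; viability read as ATP content by CellTiter-Glo luminescence.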
# DT40 TDP1 no CPT: qHTS for Inhibitors of human tyrosyl-DNA phosphodiesterase 1 (TDP1): qHTS in cells in absence of CPT. DT40 Tdp1-/- hTDP1 cells, no CPT, ATP luminescence, 48 h. AID 686978, 2013. Potency, µM (highest dose often 46.2 µM), for inactives: at the top dose activity change, negative = growth inhibition, hits mostly inhibitors. hit rate 15% among 420,000; further: on the % scale 0 is the no-effect control and ±100 the full control effect; nearly all actives have a fitted effect of over 55% in size
#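 Chicken DT40 Tdp1-/- cells stably complemented with human TDP1 were seeded at 400 cells/well with DMSO in place of 20 nM camptothecin. After compound pinning, cells grew at least 48 hr at 37 °C; viability read by CellTiter-Glo luminescence.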
# TGFb SMAD3 inh: TGF-b pathway inhibition; HepG2 CAGA-GFP TGF-b/SMAD3 reporter, GFP fluorescence, 18 h; TGF-beta stimulated, 500 pg/mL final; Potency, µM (top dose mostly 46.1 µM), inactives show top-dose activity, negative = inhibition, usual class: inhibitors; hit rate 1.2% among 410,000; further: on the % scale 0 is the no-effect control and ±100 the full control effect; nearly all actives have a fitted effect of over 65% in size
#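 Inhibition of TGF-beta-driven CAGA-GFP reporter expression in HEPG2 cells is measured by cellular GFP fluorescence after 18 h stimulation with 500 pg/mL recombinant TGF-beta in 1% FBS medium at 37 degrees C.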
# HepG2 tox: counter-screen for TGF-b inhibitors: cytotoxicity in HepG2 cells. Potency, µM (titrated, usually from 46.1 µM), for inactives: top-dose activity change, negative = cytotoxicity, usual class: cytotoxic. AID 588856. hit rate 0.76% among 410,000. HepG2 CAGA-GFP viability, ATP luminescence, 18 h
#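 HepG2 CAGA-GFP cells (1000/well, DMEM with 1% FBS) received compound, then TGF-beta at 500 pg/mL final, and were incubated 18 hours at 37 degrees C. Viability was read by CellTiter-Glo luminescence. Media-only wells were set as complete cell-killing and DMSO as no toxicity.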
# An asterisk follows results filed as active; i = inactive; ? = inconclusive; nt = not tested or not shown; ! = a repeat was not active. An excerpt weighted towards active compounds, which were near 17% of everything screened. The call rests on the fitted dose curve; in most records, active means well fitted curve in the direction sought with a large enough effect; inconclusive means small, poorly fitted or top-dose-only effect, or another doubt; inactive means no such curve, though single readings can be large; an effect the other way counts as inactive or inconclusive. Potency means the concentration at half of the fitted maximal effect.
SMILES,ATXN2 expr inh,ATXN viability,TDP1 cell CPT,DT40 TDP1 no CPT,TGFb SMAD3 inh,HepG2 tox
Oc1ccccc1Nc1nc(NCc2ccco2)c2ccccc2n1,nt,i,16.4µM*,20.6µM*,?,-74.1%
COc1cc(C(=O)N2CCN(c3ccc([N+](=O)[O-])cc3)CC2)ccc1OCc1c(C)noc1C,-28.3%,i,?,16.4µM*,-14.8%,-2.1%
COc1cc2[nH]c(-c3ccc(C)cc3)cc(=O)c2cc1OC,24.3%,i,-25.9%,?,0.2%,-26.1%
Cc1ccc(C(=O)C=Cc2cccc(C)c2)cc1,16.1%,i,?,18.4µM*,-21.2%,-8.9%
COc1ccccc1C(=O)N(Cc1sccc1C)C1CCS(=O)(=O)C1 (stereo unspecified),3.0%,i,-10.8%,2.6%,5.4%,11.4%
CCC1(c2ccc(Cl)cc2)NC(=O)N(CC(=O)NC2CCCC(C)C2C)C1=O (stereo unspecified),?,i,23.1µM*,25.9µM*,-31.5%,-3.6%
Cc1ccc(Cl)cc1N1CCN(S(=O)(=O)c2cc3c(cc2C)NC(=O)CO3)CC1,-3.3%,i,?,?,?,-46.0%
CCc1ccccc1N(C)C(=O)c1nn(C)c2c1CSc1ccccc1-2,nt,nt,?,23.1µM*,-6.8%,-16.3%
Clc1cccc(-c2cc3nc(NCCOc4ccccc4)ccn3n2)c1,11.4%,i,-2.3%,-5.2%,-8.0%,-33.6%
CSc1ccc(C(O)c2ncc(-c3ccccc3F)[nH]2)cc1 (stereo unspecified),0.3%,i,29.1µM*,?,-4.2%,-28.9%
CCCCn1c(N)c(N(CC(C)C)C(=O)COc2cc(C)ccc2Cl)c(=O)[nH]c1=O,10.3%,i,7.2%,-1.6%,-2.9%,-1.9%
CCC(CC)C(=O)Nc1cc(-c2cccc(C)c2)nn1-c1ccccc1,-3.3%,i,23.1µM*,16.4µM*,-19.4%,-7.4%
CC1CCc2cc(F)ccc2N1S(=O)(=O)c1ccc(Cl)nc1 (stereo unspecified),-14.2%,i,14.6µM*,?,0.0%,2.9%
C/C(=N\NC(=O)Cc1ccccc1)c1cccs1,3.5%,i,-5.6%,1.7%,-2.2%,-2.4%
CC1(C)OC(c2ccccc2)=C/C(=C\C=N\NC(=O)c2ccncc2)O1,?,?,?,?,?,-179.2%
CC(=O)Nc1cc(-c2nc3cc(Cl)ccc3o2)ccc1C,61.8%,i,-15.1%,-0.2%,-2.4%,-12.7%
CSc1ncccc1C(=O)Nc1nc2ccc(Oc3ccccc3)cc2s1,nt,i,20.6µM*,?,?,-44.9%
COc1ccc(Nc2nc(NN)nc(Nc3ccc(OC)cc3)n2)cc1,nt,i,?,13µM*,12.2%,-7.2%
CC(=O)Nc1cccc(C(=O)NC2CCCc3c2cnn3-c2cc(C)cc(C)c2)c1 (stereo unspecified),11.8%,i,5.4%,3.3%,19.1%,-7.4%
COc1ccccc1CN1C[C@@H]2C[C@@H](c3ccc(C)c(C)c3)N3CCC[C@@]23C1=O,-32.9%,i,14.6µM*,16.4µM*,-24.6%,-19.7%
CCC(C)(C)C1CCc2[nH]nc(C(=O)NCCN3CCOCC3)c2C1 (stereo unspecified),-5.6%,i,?,?,?,-2.2%
CC(=O)N1CCc2c(sc(NC(=O)C3CCCN3S(=O)(=O)c3cccs3)c2C(N)=O)C1 (stereo unspecified),-11.6%,i,20.6µM*,16.4µM*,28.3%,0.0%
Cc1ccc2nc(-c3cccnc3)cc(C(=O)N3CCN(c4ccc([N+](=O)[O-])cc4)CC3)c2c1,-22.7%,i,16.4µM*,18.4µM*,4.7%,-36.4%
Cc1cnc(C(=O)NCc2ccc(Cl)cc2Cl)cn1,-30.8%,i,-1.8%,-27.8%,1.4%,9.9%
Cc1cccc(OCCn2c(=S)[nH]c3ccccc32)c1,7.8%,i,23.1µM*,?,-18.0%,-27.1%
SMILES,ATXN2 expr inh,ATXN viability,TDP1 cell CPT,DT40 TDP1 no CPT,TGFb SMAD3 inh,HepG2 tox
CCc1ccccc1NC(=O)/C(=C/c1ccco1)c1ccccc1,-5.5%,i,?,18.4µM*,-16.6%,-1.3%
CCc1cc(C(=O)NN2C(=O)NC3(CCCCC3)C2=O)sc1C,-1.7%,i,-21.6%,0.9%,-4.2%,-19.8%
COc1ccc(Oc2cccc(Cl)c2CNC(=O)CCCC(=O)O)cc1,nt,i,-1.0%,-6.7%,-3.4%,-7.6%
Cc1ccc(NC(=O)Cc2nnc(SCC(=O)NC3CCCC3)n2C)c(C)c1,4.1%,i,-7.1%,-41.9%,9.1%,-7.0%
CCc1ccccc1NC(=O)C1CCN(S(=O)(=O)c2ccc3[nH]c(=O)ccc3c2)CC1,13.3%,i,5.3%,8.9%,-4.0%,-11.4%
FC(F)Sc1ccc(NC(=S)NC(c2ccccc2)c2ccccc2)cc1,nt,?,4.61µM*,10.3µM*,5.62µM*,11.2µM*
Nc1ccc(Oc2ncccn2)cc1,nt,?,?,23.1µM*,?,-78.9%
CCC(C(=O)NC1CCCC1)N(Cc1cccs1)C(=O)Cn1nnc(-c2ccc(OC)c(OC)c2)n1 (stereo unspecified),-4.1%,i,-22.2%,?,-8.1%,-17.8%
Cc1ccccc1C(=O)N=c1sccn1C,19.5%,i,-1.4%,3.26µM*,-9.2%,-14.1%
CCN(C(=O)C1CSC2(C)CCC(=O)N12)c1nc2c(C)cccc2s1 (stereo unspecified),-20.6%,?,?,-2.9%,-5.7%,1.6%
O=C(CCl)N1N=C(c2cccs2)CC1c1ccco1 (stereo unspecified),4.23µM*,nt,2.91µM*,2.91µM*,11.2µM*,-89.5%
Cc1cc(SCC(=O)Nc2ccc(C(F)(F)F)cc2)nc(=O)[nH]1,-30.7%,i,-15.9%,-22.8%,-1.5%,-6.4%
COc1cc(/C=C/C(=O)c2ccccc2O)cc(OC)c1OC,-28.0%,i,-29.6%,?,?,-62.9%
COc1ccc(CN2CCN(C(c3ccc(F)cc3)c3ccc(F)cc3)CC2)c(OC)c1OC,39.8µM*!,?,2.59µM*,2.91µM*,?,-28.4%
Cc1sc(NC(=O)c2ccco2)c(C(c2ccncc2)N2CCOCC2)c1C (stereo unspecified),-6.8%,i,-27.3%,?,-13.2%,-41.4%
Cc1sc2nc(COC(=O)c3ccc(O)cc3)[nH]c(=O)c2c1C,12.7%,i,?,18.4µM*,-1.1%,5.3%
